Laboratory results published in PubChem BioAssay AID690 (Sanford-Burnham Center for Chemical Genomics, 2007).
Among all 96,000 compounds or so, about 80 (0.08%) were called active. No rule for the calls is given here. The list is a sample of the results. Results with a measured potency or affinity are listed apart.

Molecular target: Alkaline phosphatase, placental type (Homo sapiens) (UniProt P05187)
Experiment: PLAP enzyme inhibitors, biochemical, luminescence, HTS (AID 690)
Settings: purified PLAP, luminescent substrate; at 20 µM; stronger effect = higher value

Sequence of Alkaline phosphatase, placental type (Homo sapiens) (P05187 whole entry, looked up): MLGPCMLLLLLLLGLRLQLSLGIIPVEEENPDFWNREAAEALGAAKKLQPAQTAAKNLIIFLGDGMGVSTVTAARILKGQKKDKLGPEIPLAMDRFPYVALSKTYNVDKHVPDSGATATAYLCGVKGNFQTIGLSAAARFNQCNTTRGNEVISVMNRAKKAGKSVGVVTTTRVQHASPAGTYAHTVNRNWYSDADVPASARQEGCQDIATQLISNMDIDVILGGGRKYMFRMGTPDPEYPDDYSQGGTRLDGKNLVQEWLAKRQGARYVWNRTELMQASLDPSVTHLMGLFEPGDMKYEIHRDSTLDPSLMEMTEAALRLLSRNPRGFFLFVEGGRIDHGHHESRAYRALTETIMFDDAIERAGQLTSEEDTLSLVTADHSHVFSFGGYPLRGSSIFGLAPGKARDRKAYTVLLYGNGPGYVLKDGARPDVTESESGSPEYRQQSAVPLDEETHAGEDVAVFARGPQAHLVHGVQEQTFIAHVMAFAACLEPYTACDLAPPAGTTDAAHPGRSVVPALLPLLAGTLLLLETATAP

inhibition, inactive:
Cc1ccc(C)c(NC(=S)NC(NC(=O)N(C)C)C(Cl)(Cl)Cl)c1 (stereo unspecified) -58%, Cc1ccc(NC(=S)NC(NC(=O)Cc2cccc3ccccc23)C(Cl)(Cl)Cl)cc1 (stereo unspecified) 36.5%, Cc1nc(N2CCN(S(=O)(=O)c3ccccc3)CC2)c2c3c(sc2n1)CC(C)CC3 (stereo unspecified) -34.1%, O=C1c2ccc3c4c(ccc(c24)C(=O)N1Cc1cccnc1)C(=O)N(Cc1cccnc1)C3=O 4.9%, CC(O)CNc1nc2c(c(=O)n(C)c(=O)n2C)n1C/C=C/c1ccccc1 (stereo unspecified) -20.9%, CCCN1/C(=C2/SC(=S)N(CC)C2=O)C=Cc2ccccc21 11.9%, CCN1C(=O)/C(=C2\C=Cc3ccccc3N2CC)SC1=S 23.5%, CCn1ncc(Br)c1C(=O)N(C)C12CC3CC(CC(C3)C1)C2 -9.1%, CN(CCNC(=O)c1cccc(N2CCCC2=O)c1)Cc1ccccc1 -40.3%, O=C1Nc2ccccc2/C1=N\N=C\C1=C(N2CCOCC2)C(=C\c2ccccc2)/CC1 -12.2%, O=P(C1=C(N2CCOCC2)/C(=C\c2ccccc2)CC1)(N1CCOCC1)N1CCOCC1 -69.4%, O=C(O)c1c(Cl)c(Cl)c(Cl)c(Cl)c1C(=O)N1CCCC1 -10.8%, CCOCC(O)CSCc1ccc(Cl)cc1 (stereo unspecified) -5%, COc1ccc(CNC(=O)c2ccc(-c3ccccc3)cc2)cc1 6.9%, Fc1cccc(Cl)c1CSc1nnnn1-c1ccc2c(c1)OCO2 22.7%, Fc1ccccc1CSc1nnnn1-c1ccc2c(c1)OCO2 13.8%, CCOC(=O)CC(=O)CSc1nc2c(cc1C#N)CCC2 0%, CC(C)NS(=O)(=O)c1ccc(OCC(=O)NCc2ccccc2)cc1 -1.7%, O=C1C2C3C=CC(C3)C2C(=O)N1c1cccc(N2C(=O)C3C4C=CC(C4)C3C2=O)n1 (stereo unspecified) -1.8%, O=C1C2C3C=CC(C3)C2C(=O)N1c1n[nH]c(CCc2ccccc2)n1 (stereo unspecified) 30%, O=C1C2CC=CCC2C(=O)N1c1n[nH]c(CCc2ccccc2)n1 (stereo unspecified) -20.2%, O=C1C2C3C=CC(C3)C2C(=O)N1Cc1cccnc1 (stereo unspecified) 0.6%, O=C1C2C3C=CC(C3)C2C(=O)N1c1cccnc1 (stereo unspecified) 15.9%, O=C1C2CC=CCC2C(=O)N1c1n[nH]c(Cc2ccccc2)n1 (stereo unspecified) 62.3%, Cc1ccc(SCCNC(=O)C(CO)(CO)CO)cc1 11.9%, COc1ccc(CN(Cc2cc3ccc(C)cc3[nH]c2=O)Cc2nnnn2C2CCCC2)cc1 -54.8%, Cc1ccc(-c2cc(C(=O)N/N=C\c3cnn(C)c3C)c3ccccc3n2)cc1C -102%, C=CCn1c(SCC(=O)Nc2ccccc2OC)nnc1-c1ccco1 8%, O=C(C1CC1)N1CCN=C1SCc1cccc(C(F)(F)F)c1 3%, CCOCCCNC(=O)C1CCCN1S(=O)(=O)c1ccc(Cl)cc1 (stereo unspecified) 8.4%, C#CC(CC)(CC)NC(=O)c1c(C)noc1C 4.5%, O=C(Cc1cccs1)NCc1ccc(F)cc1 -6%, CN1CCN(c2nc3c(c(=O)n(C)c(=O)n3C)n2CC(=O)C23CC4CC(CC(C4)C2)C3)CC1 -54.5%, CCN(CC)c1ccc(N2C(=O)/C(=C/c3cccs3)SC2=S)cc1 3.4%, O=C1/C(=C/c2cccs2)SC(=S)N1c1ccccc1 12.2%, CC(C)N(CCNS(=O)(=O)c1ccc(Cl)cc1)C(C)C 9.6%, O=C(Nc1ccccc1C(F)(F)F)c1ccc(CN2CCC(Cc3ccccc3)CC2)cc1 -22.3%, Cc1nn(-c2ccccc2)c(C)c1/C=N/NC(=O)c1cc(C(C)(C)C)[nH]n1 -32%, Cc1ccc(-c2cc(C(=O)N/N=C/c3c(C)nn(-c4ccccc4)c3C)[nH]n2)cc1 -2.5%, O=c1[nH]c(CSc2nnc(-c3ccncc3)n2Cc2ccco2)nc2ccccc12 -3.5%, N=c1oc2ccc3ccccc3c2cc1-c1nnc2n1CCCCC2 -35.4%, O=[N+]([O-])c1ccc(C2CCCC/C2=N/OCc2ccc(F)cc2)c([N+](=O)[O-])c1 (stereo unspecified) 25.8%, CC1CCC/C(=N/Nc2ccc([N+](=O)[O-])cc2[N+](=O)[O-])C1 (stereo unspecified) 21.1%, CCN(CC)CCCNC(=O)N[C@@H](Cc1ccccc1)C(=O)O -2.1%, CC(=O)c1c(C(C)=O)c(C)n(-c2ccc(O)cc2)c1C -4.3%, CCCCNC(=O)NC1(C(F)(F)F)Oc2ccccc2O1 -12%, COCC(C)NC(=O)NC1(C(F)(F)F)Oc2ccc(Cl)cc2O1 (stereo unspecified) 34.9%, CC(NC(=O)NCc1cccnc1)(C(F)(F)F)C(F)(F)F -6.1%, O=C(NCc1cccnc1)NC1(C(F)(F)F)Oc2ccccc2O1 12.3%, Cc1nccn1S(=O)(=O)c1ccc(Br)cc1Br -1.1%, OC(CC1CC12c1ccccc1-c1ncccc12)(c1ccccc1)c1ccccc1 (stereo unspecified) -45%, CCCCn1cc(C(=O)c2cc(Br)ccc2O)cc(C#N)c1=O -1.5%, CC1CCc2c(c3ccccc3[nH]c2=O)O1 (stereo unspecified) 9%, CCCC1CCc2c(c3ccccc3[nH]c2=O)O1 (stereo unspecified) -5%, Fc1ccc(CSc2nnc(-c3cnccn3)n2Cc2ccco2)cc1 7.7%, CCCCOC(=O)CNc1n[nH]c(=S)[nH]c1=O -1.8%, CCCCOC(=O)C(C)Nc1n[nH]c(=O)[nH]c1=O (stereo unspecified) 3.9%, CCN1CCN(Cc2nc3c(c(=O)n(C)c(=O)n3C)n2Cc2cccc3ccccc23)CC1 -34.1%, Cc1ccccc1CN(c1ccc(C(=O)N2CCc3ccccc3C2)cc1)S(C)(=O)=O -40.7%, O=C(c1cccs1)c1coc2ccc(O)c(CN3CCOCC3)c12 -1%, O=c1sc2ccccc2n1CCOc1ccccc1 33.9%, Cc1ccc(OCn2c(=O)sc3ccccc32)cc1 -9%, CCOc1ccc(NC(N)=O)cc1OCC 13.6%, O=P(O)(O)c1ccccc1OCCCCCOc1ccccc1P(=O)(O)O 21.2%, O=P(O)(O)c1ccccc1OCCOCCOc1ccccc1P(=O)(O)O 17.4%, CSC1=C(C#N)C(c2ccccc2C)C(C#N)=C(N)N1 (stereo unspecified) 17.9%, O=C(NC(Cc1ccc(F)cc1)C(=O)O)c1ccccc1 (stereo unspecified) -2.2%, Cc1cc(C)n2nc(SCc3nnc(SCc4ccccc4)s3)nc2n1 -20.5%, COC(=O)c1cc(NC(=O)C2COc3ccccc3O2)ccc1Cl (stereo unspecified) 28.8%, Cc1c(NC(=O)C(C)OC(=O)CNC(=O)c2ccccc2)c(=O)n(-c2ccccc2)n1C (stereo unspecified) 5.2%, Cc1ccc(C(=O)CSc2nc3ccccc3c(=O)[nH]2)cc1 -27.5%, O=C(CSc1n[nH]c(-c2ccccc2)n1)c1ccccc1 -11.7%, O=C(CSc1n[nH]c(-c2ccncc2)n1)c1ccccc1 7.6%, CC(C)(C)c1ccc(C(=O)CSc2nc3ccccc3c(=O)[nH]2)cc1 -9.7%, COc1ccc(Cn2c(CCC(=O)Nc3ccc(CC#N)cc3)nc3cccnc32)cc1 11.1%, O=C(C[n+]1ccc(C(=O)N/N=C/c2ccc(O)cc2)cc1)c1ccccc1 23.2%, O=C(C[n+]1ccc(C(=O)N/N=C/c2ccc(OCc3ccccc3)cc2)cc1)c1ccccc1 41.8%, CC(=O)NC1C(=O)N=C(SCC(=O)NC(C)c2ccccc2)NC1=O (stereo unspecified) -18.8%, C=CCNS(=O)(=O)CC12CCC(CC1=O)C2(C)C (stereo unspecified) 4.8%, O=C(Nc1cc(N2CCOCC2)ncn1)Nc1cccc2ccccc12 14.5%, CCOC(=O)Cc1csc(NC(=O)NC2(C(F)(F)F)Oc3ccc(Cl)cc3O2)n1 (stereo unspecified) 30.3%, O=C(NC1(C(F)(F)F)Oc2ccccc2O1)N1CCCC1 -7.5%, O=C(Nc1cc(N2CCOCC2)ncn1)c1ccccc1 1.3%, CC(=O)OC(C)(C)C#CCN1CCCC1 24.5%, CC(=O)N1CCN(C(=S)c2ccc([N+](=O)[O-])cc2)CC1 12.8%, Cc1[nH]c2ccccc2c1C(=O)/C=C/c1ccccc1 10.6%, Cc1[nH]c2ccccc2c1/C=N/n1cnnc1 7.5%, Cc1nn(CC(O)Cn2cnc3c2c(=O)n(C)c(=O)n3C)c(C)c1Br (stereo unspecified) -1.6%, CCOc1cccc(-c2nc(C(N)=O)c3[nH]c(=O)n(-c4cccc(Cl)c4)c3n2)c1O -27.5%, COc1ccc(OCCNc2cc(Cl)ccc2[N+](=O)[O-])cc1 4.1%, COc1cccc(OCCNc2cc(N3CCCCC3)ccc2[N+](=O)[O-])c1 -2.3%, CCC(=O)NCCc1nc2cc(NC(=O)c3ccccc3OC)ccc2n1C -60.5%, CCOC(=O)c1c(C)n(CC(COC(C)=O)OC(C)=O)c2ccc(OC(C)=O)cc12 (stereo unspecified) -45.7%, CCCCN(CCCC)S(=O)(=O)c1ccc(C(=O)Nc2nnc(CSC)o2)cc1 -15.3%, c1ccc([C@H]2CC3C[C@@H](c4ccccc4)N2O3)cc1 -8.8%, O=C(NC1CCCCCC1)c1nc2ncccn2n1 2.9%
